Screens: PubChem BioAssay, National Center for Advancing Translational Sciences (NCATS)
Many of the other results were omitted from the sample, so hits are more common in it than they were.
Pf Dd2 inh – inhibitors of Plasmodium falciparum Dd2 growth; P. falciparum Dd2 growth, SYBR Green, 72 h; Potency, µM (series often up to 28.9 µM), without a hit: at the highest dose activity, negative = inhibition, usual class: inhibitors; actives 4.3% (n = 120,000); active = well fitted inhibition curve with a large enough effect;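 note: plate controls were DMSO vehicle for no effect and reference drug for full effect; nearly all actives have a fitted effect of over 65% in size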
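Readout: SYBR Green fluorescence, 485 nm excitation, 535 nm emission, after ~16 h lysis at 37C. Before that, Dd2-infected red cells (2.5% hematocrit) grew 72 h with compound, 29 uM top final concentration.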
Numbers without * were called inactive; i = inactive; [ ] = another dose, or the depositor's remark. Potency is the fitted concentration of half-maximal effect.

SMILES | Pf Dd2 inh
COc1cc2c(=O)c(C(=O)c3ccc(C)c(C)c3)cn(Cc3ccc(F)cc3)c2cc1OC | 4.5µM*
COc1ccc(NC(=O)c2c(-c3cnn(C)c3NCc3ccccc3)noc2C)cc1 | i
CC(C)(C)c1cc(CNC(=O)CC2C(=O)NCCN2CC2CCCCC2)[nH]n1 (stereo not given) | 4%
CC(=O)N1C[C@@H]2CCCN3CCC[C@@H]([C@H]23)[C@H]1CCCC(=O)NCc1ccccc1 | -2%
O=C(C1CCCC1)N1CC2(CCN(C3COC3)CC2)Cc2ccccc21 | 17%
CCOc1ccc(S(=O)(=O)N(CC(=O)NCc2ccccc2OC)c2ccccc2)cc1 | 9%
Cc1cccc2nnc(N3CCCN(C(=O)c4ccccc4Cl)CC3)n12 | i
Cc1ccc(C2C=C(c3ccccc3)Nc3nc(NS(=O)(=O)c4ccccc4)nn32)cc1 (stereo not given) | 0%
CCc1[nH]nc(C(=O)N(Cc2cccnc2)CC2CCN(C3CCCC3)CC2)c1C | -9%
COc1cccc(CNC(=O)[C@@H]2C[C@@H](O)CN2C2CCN(C(=O)c3cccc(OC)c3)CC2)c1 | -11%
CCCCCn1c(=N)n(CC(O)COc2cccc(C)c2)c2ccccc21 (stereo not given) | 1µM*
COc1ccc(Cl)cc1NC(=O)CCC1CCCN(c2ccc(C(F)(F)F)cn2)C1 (stereo not given) | -23%
O=c1c2ccccc2nc(/C=C/c2cccc3ccccc23)n1-c1ccccc1Cl | -4%
Cc1ccc(NC(=O)C(=O)NCC(c2cccnc2)N2CCN(Cc3ccccc3)CC2)cc1F (stereo not given) | 8.9µM*
COCCN1CCNc2nc(COc3ccc(Oc4ccccc4)cc3)n(Cc3ccccc3)c2C1=O | -9%
Cc1cccc(C2C=C(c3ccc(C)c(C)c3)Nc3nnnn32)c1 (stereo not given) | 11µM*
O=C(Cc1cccnc1)N1CCC(N2CC(OCC3CC3)C23CCCCC3)CC1 (stereo not given) | 7.9µM*
COCCCNC(=O)C1CC(=O)N(c2n[nH]c3ccccc23)C1 (stereo not given) | 12%
COc1cccc(CN2C(=O)OC3(CCN(Cc4ccc(F)cc4)CC3)C2(C)c2cccnc2)c1 (stereo not given) | 0.79µM*
CC1CCN(C(=O)Cn2c(=O)n(CC3CCC(C(=O)NC(C)C)CC3)c(=O)c3sccc32)CC1 (stereo not given) | -13%
CCC1(CO)CCCN(C(=O)CCc2ccc3c(c2)OCO3)C1 (stereo not given) | -12%
CCN(CC)CC[C@H]1CN(C(=O)C2CC2)CC[C@H]1CC(=O)O | 58%[44.1 µM]
CN(C)CC(O)c1cc2n(n1)CCN(C(=O)CCc1ccc(=O)[nH]n1)C2 (stereo not given) | 8%
O=C1NCCCCCCN(Cc2ccncc2)[C@@H]2CN(C(=O)Nc3ccccc3)CC[C@@H]12 | i
COc1ccc(CNCCC(c2ccc3c(c2)OCO3)c2ccccc2OC)cc1 (stereo not given) | 5µM*
SMILES | Pf Dd2 inh
O=C(NCCCn1ccnc1)C1CCCN(c2nc(-c3ccccc3)nc3c2CCC3)C1 (stereo not given) | i
COC[C@@H]1CN(Cc2ccc(OC)c(C)c2)C[C@H]1C(=O)NC1CC1 | -2%
COc1ccc(C(=O)N2CCC(Cc3nc(-c4ccccc4)no3)CC2)cc1F | i
CC1=C[C@@H](CN2CCC(O)CC2)[C@H](C(C)C)C[C@H]1Cc1nnc(C(C)(C)C)o1 | 10µM*
CCn1cc(S(=O)(=O)c2ccc(C)cc2C)c(=O)c2cc(F)c(N3CCCCC3)cc21 | 11µM*
CCn1c(=O)c2cc(C(=O)Nc3cc(OC)c(OC)c(OC)c3)sc2c2ccccc21 | i
COc1cccc(CNC(=O)COc2ccc(NC(=O)C3CC3)cn2)c1 | 52%
CCO[C@H]1CN(C(=O)c2ccc(-c3noc(C4CC4)n3)cc2)C[C@@H]1O | 0%
O=C([C@H]1C[C@H](Oc2cccnc2)CN1S(=O)(=O)Cc1ccccc1F)N1CCOCC1 | -17%
Cc1cc2[nH]c(=O)c(=O)[nH]c2cc1S(=O)(=O)N1CCN(c2cccc(C)c2C)CC1 | 7.9µM*
CC(=O)N1c2ccc(S(=O)(=O)NCC3CCC(C(=O)Nc4ccc(F)cc4)CC3)cc2CC1C (stereo not given) | i
O=C(c1ccc2cccc(F)c2n1)N1CCOc2ccc(Cl)cc2C1 | -65%
CC(C)(C)n1nnnc1C1CC2(CCOCC2)C(=O)N1CCc1nc2ccccc2[nH]1 (stereo not given) | i
Cc1noc([C@@H]2CN(C(=O)c3n[nH]c4ccccc34)C[C@H]2C(N)=O)n1 | -38%
Cc1cc(C[C@@H]2COC[C@@H]2NC(=O)COc2cccc(C)c2C)on1 | 0%
CC(C)c1ccc(C2Sc3ccccc3NC3=C2C(=O)c2ccccc23)cc1 (stereo not given) | 3.5µM*
COc1cccc(NC(=O)[C@@H]2C[C@H](c3ccc(F)cc3)N([S+](C)(=O)[O-])C2)c1 | 6.3µM*
CC(C(=O)NCCc1ccccn1)C1CCOCC1 (stereo not given) | 14%
COc1ccc(NC(=O)c2ccc(-c3nc(CSc4ccccc4)c(C)o3)cc2)cc1OC | i
Cc1ccc(CN2C(=O)NC3(CCCN(C(=O)c4cccc(C)c4)C3)C2=O)cc1 (stereo not given) | 31%
CCC(=O)N1c2ccccc2CC1C(=O)NCCCN1CCN(c2ccc(F)cc2)CC1 (stereo not given) | -13%
CCOc1ccc(-c2nnc(SCC(=O)c3ccc(Br)cc3)n2-c2ccccc2)cc1 | i
Cc1oc(-c2ccc(C(=O)Nc3cccc(C(F)(F)F)c3)cc2)nc1CSc1ccccc1 | 11µM*
O=C1CCCN1CCCN1C(=O)[C@@H]2C[C@@H](O)CN2C2(CN(Cc3ccccc3Cl)C2)C1=O | 49%
COc1ccc(-c2cc(C[C@H]3CNCC[C@H]3CC(=O)N3CCN(C)CC3)no2)cc1 | -19%[44.1 µM]
SMILES | Pf Dd2 inh
COc1cccc(-c2cn3c(n2)sc2cc(C(=O)NCCC4=CCCCC4)ccc23)c1 | i
COc1cccc(CCC2CCCN(C(=O)C3CCCC3)C2)c1 (stereo not given) | i
CNC(=O)CSc1cn(CC(=O)N2CCCCCC2)c2ccccc12 | -24%
CCOC(=O)c1c(NC(=O)c2ccc(OC)c(OC)c2)sc2c1CCCCC2 | 2%
CC1(COc2cccnc2)COc2ccc(C(=O)NCc3ccc4c(c3)OCO4)cc2N1 (stereo not given) | i
O=C(CCC1CCN(S(=O)(=O)c2ccccc2)CC1)NC1CCS(=O)(=O)C1 (stereo not given) | -10%
COCCNC(=O)c1c(C)oc2c1CN(Cc1cccc(F)c1)CC2 | 5µM*
CN(C(=O)Nc1ccc(Cl)cc1)C1CCCc2ccccc21 (stereo not given) | -12%[44.1 µM]
COc1ccccc1CN1Cc2cc(NC(=O)Cc3cccs3)ccc2OC(C)C1=O (stereo not given) | i
COc1ccccc1N1CCCc2ncc(C(=O)N3CCCC[C@@H]3Cc3ccccc3)cc21 | 4.5µM*
O=C(c1cccc(F)c1)N1CCC(n2cc(-c3nc(C4CC4)no3)nn2)C1 (stereo not given) | i
CCCCN(CCCC)CCCNC(=O)c1cc(-c2ccc(Cl)s2)nc2ccccc12 | 5.6µM*
Cc1ccc(CN2COc3ccc4c(C)cc(=O)oc4c3C2)cc1 | 4µM*
COc1ccc(-n2nc(C(=O)N3CCCCC3C)c3c4ccccc4n(C)c3c2=O)cc1Cl (stereo not given) | 23%
COC1CCOC2(CCN(C(=O)COc3ccc(C)cc3)CC2)C1 (stereo not given) | -46%
COc1ccc(CC(=O)N2CC3CC(C2)[C@H]2CCCC(=O)N2C3)cc1Cl (stereo not given in full) | 5%
COc1ccccc1N1CCN([C@H]2[C@@H]3OC[C@@H](O3)[C@@H](NCc3ccncc3)[C@@H]2O)CC1 | -7%[44.1 µM]
NC(=O)c1ccc(NC(=O)c2cc3n(n2)CC(c2ccc(Br)cc2)OC3)cc1 (stereo not given) | i
CCN(CC)c1cc(C)c2cc(NC(=O)c3cccc(OC)c3)ccc2n1 | i
CCc1nnc(NC(=O)C2CC(=O)N(c3n[nH]c4ccccc34)C2)s1 (stereo not given) | -9%
COc1ccc(OCC(=O)N2CCN(C(=O)c3ccc(OC)c(OC)c3)CC2)cc1 | 14%
